Tb PFK block: inhibitors of T. brucei phosphofructokinase. Potency, µM (highest dose often 57.5 µM), usual class: inhibitors. 330,000 tested, 0.17% active. T. brucei PFK, ADP-Glo luminescence. O15648; further: nearly all actives have a fitted effect of over 60% in size
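Compounds were pin-transferred as a titration series up to 57 uM into substrate buffer (0.5 mM F6P, 0.1 mM ATP, pH 8.0), then 1.25 nM PFK was added and reactions ran 45 min before ADP-Glo detection.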
Pin1 inh: human Pin1 inhibition | 390,000 tested, 0.009% active | Pin1 FP peptide displacement, HiFluor488, 10 min | Potency, µM (series often up to 115 µM), usual class: inhibitors | Q13526; active means well fitted inhibition curve with a large enough effect in the polarisation, with a control signal flat, not every such curve was filed as active; inconclusive means small, poorly fitted or top-dose-only effect, or effect the other way, or a change in a side signal; inactive means no such curve, though single readings can be large or run the other way; the % refers to the polarisation
TDP1 block: blocks human tyrosyl-DNA phosphodiesterase 1; 350,000 tested, 0.28% active; Q9NUW8; Potency, µM (top dose mostly 130 µM), hits mostly inhibitors; recombinant TDP1, AlphaScreen DNA substrate cleavage; further: nearly all actives have a fitted effect of over 40% in size
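E. coli-derived human Tdp1, 1 nM final. Cpd preinc 15 min RT; substrate 15 nM final, 5 min RT; AS bead mix 10 ug/ml final, 10 min RT. Signal loss = tyrosine-FITC cleavage. No-enzyme wells = max signal.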
VDR inhibitor: inhibitors of human vitamin D receptor; P11473; VDR-SRC2-3 peptide fluorescence polarization, 2 h; Potency, µM, usual class: inhibitors; 400,000 tested, 0.93% active; AID 504847
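Fluorescence polarization assay measuring small-molecule disruption of VDR binding to the coregulator peptide SRC2-3. Compounds were pin-transferred (23 nl) into the reagent mix and incubated 2 h at room temperature before reading.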
PLK1 PBD inh: PLK1 (human) polo-box domain binding inhibition | P53350 | Plk1 PBD binding of FITC phosphopeptide, fluorescence polarization | 360,000 tested, 2.8% active | Potency, µM, most hits filed as inhibitors; further: series mostly up to about 57 µM; nearly all actives have a fitted effect of over 65% in size
S-ASM inh: blocks human secretory acid sphingomyelinase; P17405; placental ASM, HMU-PC fluorogenic substrate, 60 min; Potency, µM (series often up to 57.5 µM), usual class: inhibitors; 340,000 tested, 0.006% active; AID 504937
Target sequence (P17405 47-631 limits assumed): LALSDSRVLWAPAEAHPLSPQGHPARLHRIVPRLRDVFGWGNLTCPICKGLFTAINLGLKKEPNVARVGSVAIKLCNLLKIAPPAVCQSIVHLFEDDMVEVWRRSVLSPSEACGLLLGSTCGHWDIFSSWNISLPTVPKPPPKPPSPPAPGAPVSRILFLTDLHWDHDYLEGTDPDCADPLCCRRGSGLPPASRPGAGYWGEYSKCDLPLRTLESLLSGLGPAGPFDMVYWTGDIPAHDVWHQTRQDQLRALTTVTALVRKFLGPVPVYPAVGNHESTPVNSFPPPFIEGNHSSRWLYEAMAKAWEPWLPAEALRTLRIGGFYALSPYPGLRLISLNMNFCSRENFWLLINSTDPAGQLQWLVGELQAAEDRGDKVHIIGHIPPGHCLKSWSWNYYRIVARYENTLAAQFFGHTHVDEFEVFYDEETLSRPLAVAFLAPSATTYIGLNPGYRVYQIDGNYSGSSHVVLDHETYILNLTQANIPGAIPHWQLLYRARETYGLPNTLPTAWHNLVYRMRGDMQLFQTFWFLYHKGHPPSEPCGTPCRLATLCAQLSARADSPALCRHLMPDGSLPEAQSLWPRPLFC
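Fluorogenic HMU-PC substrate (9 uM final) is turned over by placental ASM in 60 min at 37 C after a 10 min compound preincubation. Reaction ended by alkaline stop (pH 10), with fluorescence read at 386/447 nm.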
VDR confirm: confirmation of human vitamin D receptor inhibitors. shares compounds with VDR inhibitor. VDR-coactivator inhibition assay, qHTS confirmation. Potency, µM, usual class: inhibitors. 840 tested, 89% active. AID 602199
VDR FP: confirmation of human VDR-coactivator binding inhibitors, fluorescein label; shares compounds with VDR inhibitor; VDR-coactivator binding, fluorescein fluorescence polarization; Potency, µM (doses to about 57.1 µM), actives largely listed as inhibitors; 840 tested, 48% active
VDR bla: inhibits human VDR in beta-lactamase reporter cells; shares compounds with VDR inhibitor; VDR beta-lactamase reporter cells, FRET ratio; cells co-treated with VDR agonist LG190178; Potency, µM (top dose mostly 46.1 µM), usual class: inhibitors; 840 tested, 23% active
VDR viability: counter-screen for vitamin D receptor inhibitors: cytotoxicity; shares compounds with VDR inhibitor; cytotoxicity counter-screen, cell viability, qHTS; Potency, µM (doses to about 48.3 µM), actives largely listed as cytotoxic; 840 tested, 18% active; further: nearly all actives have a fitted effect of over 75% in size
Hits are given with their value; n = inactive; u = inconclusive; x = no result shown; ! = not confirmed by another sample; [ ] = remark or other dose. Rows were chosen to be rich in hits. Some 3.1% of all compounds tested hit in one or more screens of this group. Unless noted, the call rests on the fitted dose curve; in most records, active means well fitted curve in the direction sought with a large enough effect; inconclusive means small, poorly fitted or top-dose-only effect, or another doubt; inactive means no such curve, though single readings can be large; an effect the other way counts as inactive or inconclusive.

SMILES	Tb PFK block	Pin1 inh	TDP1 block	VDR inhibitor	PLK1 PBD inh	S-ASM inh	VDR confirm	VDR FP	VDR bla	VDR viability
CCCn1c(N)c(C(c2ccc(C(=O)OC)cc2)N2CCN(c3ccccc3)CC2)c(=O)[nH]c1=O (stereo not drawn)	n	n	n	n	n	n	x	x	x	x
O=c1c2nnn(Cc3ccc(Cl)cc3)c2ncn1Cc1ccc(F)cc1	n	n	n	n	n	n	x	x	x	x
O=C(/C=C/c1c(F)cccc1Cl)c1ccc(F)cc1	n	n	n	45µM	u	n	11	8.9µM	n	n
Cc1ccc(NC(=O)CN2C(=O)COc3ccc(S(=O)(=O)N4CCCCCC4)cc32)cc1Cl	x	n	n	n	x	x	x	x	x	x
O=C(Nc1ccc(N2CCOCC2)c(S(=O)(=O)Nc2ccc(Cl)cc2)c1)c1cnccn1	n	n	n	79µM	5.3µM	n	17	u	n	n
Cc1ccc(-c2nn(-c3ccccc3)cc2C=C2C(=O)CC(C)(C)CC2=O)cc1	n	u	n	25.1µM	0.67µM	n	u	3.55µM	n	n
N#CC1=C(N)C(C#N)(C#N)C(c2cccnc2)C2CN(C(=O)OCc3ccccc3)CC=C12 (stereo not drawn)	n	u	n	20µM	n	n	12	u	n	n
COc1ccc(S(=O)(=O)N(CC(=O)NC(C)c2ccccc2)c2ccc(C)cc2)cc1OC (stereo not drawn)	x	n	n[2.28 µM]	n	x	x	x	x	x	x
NC(=O)c1cccc2ccccc12	n	n	x	n	n	n	x	x	x	x
CC(=O)Nc1ccc(SCC(c2ccccc2)N2CCN(C)CCC2=O)cc1 (stereo not drawn)	x	u	n	n	x	x	x	x	x	x
O=C(NCc1ccccc1)c1cccnc1	n	n	x	u	n	n	x	x	x	x
FC(F)(F)c1cccc(Sc2nc(-c3ccccc3)nnc2C(F)(F)F)c1	n	n	n	31.6µM	n	n	15	u	u	u
CC(/C=C/C=C(\C)C(=O)O[C@@H]1O[C@H](CO[C@@H]2O[C@H](CO)[C@@H](O)[C@H](O)[C@H]2O)[C@@H](O)[C@H](O)[C@H]1O)=C\C=C\C=C(C)\C=C\C=C(/C)C(=O)O[C@@H]1O[C@H](CO[C@@H]2O[C@H](CO)[C@@H](O)[C@H](O)[C@H]2O)[C@@H](O)[C@H](O)[C@H]1O	x	x	n	n	x	x	x	x	x	x
CC(C)(C)C(=O)Nc1ccc2c(c1)C(=O)C(=O)c1ccccc1-2	x	x	n	8.9µM	x	x	1.3	1µM	4.1µM	6µM
Cc1ccc2c(c1)C(=O)C(=O)N2Cc1ccc(C(F)(F)F)cc1	n	u	n	25µM	u	n	17	10µM	n	u
COC(=O)c1cc(=O)n(Cc2ccco2)c(=Nc2ccc(F)c(Cl)c2)s1	n	n	n	u	n	n	14.1	12.6µM	u	n
Cc1ccc(S(=O)(=O)N2CCN(c3nc(-c4ncco4)nc4ccccc34)CC2)cc1	x	u	n	u	x	x	x	x	x	x
COc1ccc(-c2cc(C(F)(F)F)nc(S(C)(=O)=O)n2)cc1	n	n	n	40µM	u	n	18	28µM	u	u
CCOC(=O)CS(=O)(=O)c1nc(-c2ccccc2)cc(C(F)(F)F)n1	n	n	n	20µM	11µM	n	7.5	u	u	u
O=S(=O)(/N=C(/Sc1ccccc1)c1ccccc1)c1ccccc1	n	n	n	79µM	1.9µM	n	8.4	u	n	n
O=[N+]([O-])c1ccc(Cl)c(S(=O)(=O)/N=C(/Sc2ccc(Br)cc2)c2ccccc2)c1	x	n	n	u	x	x	7.1	5µM	n	n
CCc1ccc(CNc2nc3nc(C)c(Cc4ccccc4)c(=O)n3[nH]2)cc1	x	n	n	n	x	x	x	x	x	x
COc1ccc(-n2c(SCC(=O)O)nc3sc4c(c3c2=O)CCCC4)cc1	n	n	x	n	n	n	x	x	x	x
CCS(=O)(=O)CCSc1nc2ccccc2o1	n	n	n	n	n	n	x	x	x	x
COc1ccc(S(=O)(=O)Nc2cc(SCC(=O)O)c(O)c3ccccc23)cc1	u	u	x	u	1.5µM	n	15.8	14.1µM	u	u
SMILES	Tb PFK block	Pin1 inh	TDP1 block	VDR inhibitor	PLK1 PBD inh	S-ASM inh	VDR confirm	VDR FP	VDR bla	VDR viability
COCCN(C(=O)COC(=O)/C=C/c1ccc(OC)c(OC)c1)c1c(N)n(Cc2ccccc2)c(=O)[nH]c1=O	n	n	x	n	n	n	x	x	x	x
CCn1ccnc1CN1CCc2c([nH]c3ccccc23)C1CC(C)C (stereo not drawn)	n	n	n	n	n	n	x	x	x	x
O=C(CSc1nc2c([nH]c3ccccc32)c(=O)n1-c1ccc(F)cc1)N1CCCCCC1	x	n	n	n	x	x	x	x	x	x
CCCOC(C(=O)OC1CCN(C)CC1)(c1ccccc1)c1ccccc1	x	x	x	n	x	x	x	x	x	x
CCCS(=O)(=O)c1ncc(Cl)c(C(=O)Nc2sc3c(c2C(=O)NCC)CCCC3)n1	x	x	x	x	x	x	3.16	u	5.8µM	u
S=C(NNc1ccnc2cc(Cl)ccc12)Nc1ccccc1Cl	n	n	n	u	15µM	n	13	10µM	u	u
CCOC(=O)c1cnc(NCc2ccccc2OC)c2ccccc12	x	n	n	n	x	x	x	x	x	x
CCC1CCCCN1C(=O)c1ccc2c(c1)N(Cc1cccc(Cl)c1)C(=O)c1ccccc1S2(=O)=O (stereo not drawn)	x	n	n	n	x	x	x	x	x	x
O=S1(=O)N=C(Oc2ccc(Cl)cc2)c2ccccc21	x	n	n	x	x	x	x	x	x	x
O=C(/C=C/c1ccc([N+](=O)[O-])cc1)c1cccnc1	n	n	n	56µM	u	n	24	8.9µM	n	u
Cc1ncc(C[n+]2csc(CCO)c2C)c(N)n1	n	n	n	n	n	n	x	x	x	x
CCC(=O)NC(c1ccc(C)cc1)c1ccc2cccnc2c1O (stereo not drawn)	n	n	n	n	n	n	x	x	x	x
O=C(/C=C/c1ccccc1)c1ccc2ccccc2c1	x	u	x	u	n	n	x	x	x	x
CC(C)c1nnc(NC(=O)c2nc(S(=O)(=O)Cc3ccccc3)ncc2Cl)s1	n	n	n	16µM	u	n	9.5	7.9µM	6.5µM	15µM
COc1ccc2nc(S(=O)Cc3ncc(C)c(OC)c3C)[nH]c2c1 (stereo not drawn)	n	n	n	89µM!	24µM	n	2.7	u	n	n
Cn1c(/C(C#N)=C/c2ccc(C(F)(F)F)cc2)nc2ccccc21	x	n	n[12.3 µM]	28.2µM	x	x	14.1	8.91µM	18.4µM	u
CCc1ccc(S(=O)(=O)/N=C2\C=CC(=O)c3ccccc32)cc1	n	x	n	x	x	x	x	x	x	x
CCN1CCN(C(c2ccc(C(F)(F)F)cc2)c2ccc3cccnc3c2O)CC1 (stereo not drawn)	u	n	x	25µM	3.8µM	n	u	10µM	n	n
C=C1CCN(C(CC(C)C)C(=O)NCCCc2ccccc2)S(=O)(=O)c2ccccc21 (stereo not drawn)	x	u	n	n	x	x	x	x	x	x
CCC(=O)c1ccc(OCC(=O)O)cc1	n	n	n	n	n	n	x	x	x	x
